From PubChem
Cycloheximide cs: counter-screen for Shiga toxin inhibitors: cycloheximide protein synthesis inhibition | cell reporter, cycloheximide protein synthesis inhibition counterscreen | max response, % | 12% of 300,000 active | AID 2314; in the data active = max response mostly above about 13%, no sharp cut-off; inactive = mostly below about 14%; also: read at 38.3 µM for the half of the compounds with a filed dose; 0% is about no effect
NS1 inh: influenza NS1 inhibition. Potency, µM (titrated, usually from 46.1 µM), for inactives: at the top dose activity, positive = more growth. 0.4% of 270,000 active; calls by dose curve; also: potency is read from the fitted curve at half-maximal effect; actives are rising curves; nearly all actives have a fitted effect of over 50% in size
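OD600 was taken as the measure of yeast growth restored by compound in an NS1-expressing S. cerevisiae strain. Cells had been washed out of glucose medium and diluted 1:100 into galactose -URA medium, pH 6.0.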
Pf growth 96h: P. falciparum growth inhibition at 96 hours; P. falciparum luciferase reporter growth, 96 h; Potency, µM (top dose mostly 28.7 µM), for the others: at the highest dose activity change, negative = inhibition, actives largely listed as inhibitors; 6.9% of 320,000 active; also: potency is read from the fitted curve at half-maximal effect; % is scaled to controls: 0 for no effect and ±100 for the full control effect
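Delayed-death screen, second-generation endpoint: infected erythrocytes, 2% hematocrit, 0.05% parasitemia final; 96 hours at 37 C, 5% CO2; luciferase detection reagent; luminescence decrease equals reduced growth.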
Shiga inhibitor: blocks Shiga toxin action in Vero cells | 9.2% of 290,000 active | inhibition, % at 38.7 µM | Vero cells, Shiga toxin protein synthesis inhibition reporter; in the data active = inhibition mostly above about 28%, no sharp cut-off; inactive = mostly below about 43%; also: 0% is about no effect
Pf growth 48h: P. falciparum growth inhibition at 48 hours (one generation); P. falciparum luciferase growth in erythrocytes, 48 h; 5.9% of 310,000 active; Potency, µM (titrated, usually from 28.7 µM), inactives show at the highest dose activity change, negative = inhibition, hits mostly inhibitors; AID 504832; also: potency is read from the fitted curve at half-maximal effect; % is scaled to controls: 0 for no effect and ±100 for the full control effect
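In quantitative HTS format, infected erythrocytes bearing luciferase-reporter parasites were treated for a single generation at 37 C. Luminescence after adding detection reagent served as the growth measure.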
Sm TGR block: inhibitors of Schistosoma mansoni thioredoxin glutathione reductase; 3% of 360,000 active; purified TGR, DTNB reduction, TNB absorbance 405 nm; Potency, µM (titrated, usually from 114 µM), for the others: at the highest dose activity change, negative = inhibition, actives largely listed as inhibitors; also: potency is read from the fitted curve at half-maximal effect; % is scaled to controls: 0 for no effect and ±100 for the full control effect; nearly all actives have a fitted effect of over 60% in size
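First, TGR (20 nM dispensed) and NADPH were mixed with compound. Second, a 15 min room-temperature incubation followed. Third, further NADPH and then DTNB were added to start the reaction. Finally, TNB absorbance was monitored kinetically.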
Starred values were filed as active, the others as inactive; ? = inconclusive; nt = no result shown; + = active, no number; ! = not confirmed by another sample. Hits are enriched below; roughly 21% of the tested compounds scored in any of these assays. Unless noted, calls follow the shape of the dose curve; as a rule, active = well fitted curve in the direction sought with a large enough effect; inconclusive = small, poorly fitted or top-dose-only effect, or another doubt; inactive = no such curve, though single readings can be large; an effect the other way counts as inactive or inconclusive.

SMILES	Cycloheximide cs	NS1 inh	Pf growth 96h	Shiga inhibitor	Pf growth 48h	Sm TGR block
Cc1cccc(CNC(=O)c2ccc(NC(=O)N3CC(C)Sc4ccccc43)cc2)c1 (stereo not drawn)	nt	nt	nt	nt	nt	3%
CC(Oc1ccc(Cl)cc1)C(=O)Nc1nccs1 (stereo not drawn)	17*	-48%	nt	56*	4.1µM*	3%
COC(=O)c1sc(NC(=O)c2cc3c(s2)CCCC3)nc1C	34*	-5%	-2%	26*	10%	-5%
CCc1cccc(NC(=O)CSc2nnc(-c3cc4occc4n3C)n2-c2ccccc2C)c1	nt	nt	nt	nt	nt	0%
CCCS(=O)(=O)c1nc(S(=O)(=O)c2ccc(C)cc2)c(N2CCC(O)CC2)s1	-2	-2%	-10%	14	-6%	-6%
Cc1nn(C)c(C)c1/C=N/N=C1\CCC2C3CCc4cc(O)ccc4C3CCC12C (stereo not drawn)	-2	4%	nt	19	2.9µM*	29%
Cc1cc(Cl)ccc1Oc1nccc(N(C)C)c1C#N	14*	10%	?	21	25%	4%
CC(C)C[C@H]1COC(c2ccc(Br)cc2)=N1	39*	nt	nt	+	nt	nt
COc1ccc(NC(=O)CSc2ccccc2)c(OC)c1	43*	-8%	?	83*	276%	-16%
Cc1ccc(C(=O)CCNc2ccc(Cl)cc2)o1	17*	-13%	10µM*	31	nt	-32%
COc1ccc(-c2cc3ccc(OC)cc3cn2)cc1	nt	nt	180%	nt	127%	16µM*
CC(C)COc1cccc(-c2cc(C(=O)N/N=C/c3ccncc3)c3ccccc3n2)c1	16	10%	?	-5	?	1%
Cc1sc2ccccc2c1CC1=NCCN1	nt	-5%	8.5µM*!	nt	?	8%
Cc1ccc(Cl)cc1NC(=O)COC(=O)C12CC3CC(CC(C3)C1)C2	-3	1%	7.4µM*	36	3.7µM*	-28%
CCOC(=O)c1cc(S(=O)(=O)NCc2ccccc2)[nH]n1	nt	nt	nt	nt	nt	0%
COc1ccc(CC(=O)N2CCN(C(=O)Cc3ccc(OC)cc3)CC2)cc1	-2	13%	3.3µM*	-8	-28%	-8%
COc1ccc2nc(SCC(=O)c3c(C)[nH]c4ccccc34)nc(C)c2c1	nt	nt	nt	nt	nt	-2%
Cc1cc(CSc2ccccc2)ccc1NC(=O)c1ccc(C)c([N+](=O)[O-])c1	-1	16%	12%	-1	6%	13%
CCC(NC(=O)c1[nH]c(C)c(C(C)=O)c1C)c1ccc(Br)cc1 (stereo not drawn)	-2	-22%	?	10	9.3µM*	-11%
COc1cccc(/C=N/NC(=O)CNC(=O)c2ccc3c(c2)OCCO3)c1O	-2	-9%	26%	4	31%	6%
Cc1ccccc1-c1nnc(SCc2ccc(F)cc2)o1	30*	-96%	4%	45*	43%	9%
O=C(O)c1cc(NC(=O)c2ccccc2F)cc(NC(=O)c2ccccc2F)c1	-2	14%	-14%	-12	20%	-26%
COc1cccc2oc3ccc(C#CC4(N)CCCCC4)cc3c(=O)c12	21*	4%	-80%	24*	-23%	-15%
Cc1ccc(S(=O)(=O)NCc2ccccn2)c(C)c1C	-2	30%	14%	-2	19%	?
COc1ccc(-n2c(SCc3ccc(C#N)cc3)nnc2-c2ccccn2)cc1	1	-10%	?	-11	?	-14%
SMILES	Cycloheximide cs	NS1 inh	Pf growth 96h	Shiga inhibitor	Pf growth 48h	Sm TGR block
CCN(c1ccccc1)S(=O)(=O)c1cc(C(=O)Nc2ccccc2Cl)ccc1F	-1	-1%	2.9µM*	2	-4%	0%
Cc1ccc(N2CCN(C(=O)Cn3ncc4c([nH]c5ccc(C)cc54)c3=O)CC2)c(C)c1	nt	nt	nt	nt	nt	7%
CCCN(C(=O)/C=C/c1ccco1)c1c(N)n(Cc2ccccc2)c(=O)[nH]c1=O	1	nt	-15%	-8	8%	45µM*
CCOC(=O)C1CCCN(C(=O)c2cccc(NC(=O)c3nsc4ccccc34)c2)C1 (stereo not drawn)	nt	nt	nt	nt	nt	5%
CCCC(O)(c1ccc(OC)cc1)C(CN1CCOCC1)c1ccc(Cl)cc1 (stereo not drawn)	-4	-2%	-13%	1	?	-31%
COc1ccc(NC(=O)c2ccc3c(c2)nnn3C2CCCC2)cc1Cl	nt	nt	nt	nt	nt	-9%
CCOc1ccc2[nH]c3c(N4CCN(C(=O)c5ccco5)CC4)ncnc3c2c1	0	-8%	12µM*	-4	?	-1%
Cc1cc(C)c(S(=O)(=O)/N=C2\C=CC(=O)C(Cl)=C2)c(C)c1	4	15%	?	-17	nt	4µM*
COc1cc(C(C)=O)ccc1OCC(=O)Nc1ccccc1N1CCCCC1	nt	nt	?	nt	13µM*	9%
Cc1cc(C)n2nc(-c3ccc(F)cc3)nc2n1	24*	7%	?	84	135%	1%
O=C1N=C(N2CCOCC2)S/C1=C1\C(=O)N(Cc2ccccc2)c2ccccc21	15	4%	?	24	15%	0%
O=C(OCCN1C(=O)c2cccc3c(N4CCOCC4)ccc(c23)C1=O)c1ccc(Cl)cc1	-2	10%	12µM*	-8	?	4%
CCOc1ccc2nc(N3CCN(C(=O)c4ccco4)CC3)sc2c1	nt	nt	nt	nt	nt	-2%
CCOc1ccc(N2CC(C(=O)NC3CCCCCC3)CC2=O)cc1 (stereo not drawn)	-7	-10%	?	-14	9%	1%
C=CCN1C(=O)/C(=N/n2cnnc2)c2ccccc21	-3	-8%	55%	6	-11%	-3%
C=C1N(C)c2cc([N+](=O)[O-])c(N)cc2C1(C)C	8	3%	?	14	?	20µM*
O=C(CN1C(=O)NC2(CCCC2)C1=O)NNC(=O)c1ccc(Cl)cc1	nt	nt	-13%	nt	5%	-4%
CC(NC(=O)c1cn(C)c2ccc(S(=O)(=O)N3CCCC3)cc2c1=O)c1ccccc1 (stereo not drawn)	-3	18%	12µM*	-10	12µM*	1%
CC(C)CNC(=O)COC(=O)c1n[nH]c2ccccc12	10	-6%	21%	22	0%	-1%
Cc1ccc(-n2nnnc2SCC(=O)N2CCc3ccccc3C2)c(C)c1	1	-40%	13µM*	10	?	-5%
COc1ccc(-n2c(Cc3cccn3C)nnc2SCC(=O)N2CCCc3ccccc32)cc1	-4	?	13%	-11	?	-14%
Cc1ccc(N2C(=O)CSC23C(=O)N(CC(=O)NC2CCCCC2)c2ccccc23)cc1C (stereo not drawn)	nt	nt	nt	nt	nt	6%
